The results in this text go back to PubChem BioAssay (NCI).

Compounds without any hit were thinned out: in the full panel of roughly 83,000, 20% have a hit.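 The test compound was applied at a single concentration to cells in 96-well plates for 48 hours, and percent growth was recorded.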 Values without a mark were called inactive. Activity calls are given as the source filed them. How the source made its calls: active means growth percent below 10; inactive means the rest.

Some test systems named below: SR leukemia; RPMI-8226 leukemia; OVCAR-8 ovarian; OVCAR-5 ovarian; OVCAR-4 ovarian; SK-OV-3 ovarian; IGROV1 ovarian; OVCAR-3 ovarian; HS 578T breast; NCI/ADR-RES ovarian.
Experiment in all cases: NCI-60 one-dose screen, 48 h (100 = growth as untreated, 0 = no growth, -100 = all killed)
Common to all, as to conditions: 10 µM unless noted

Regarding `C#Cc1cccc(NC(=O)Nc2ccc(NC(=O)CCl)cc2)c1`, the growth in the experiment on SR leukemia is -36.4% [8.25 µM] (active); with RPMI-8226 leukemia, -37.1% [8.25 µM] (active); with OVCAR-8 ovarian, -14.9% [8.25 µM] (active); with OVCAR-5 ovarian, -14.5% [8.25 µM] (active); with OVCAR-4 ovarian it was -50.8% [8.25 µM] (active); in the experiment on SK-OV-3 ovarian, -86.7% [8.25 µM] (active). Besides, the growth is -88% [8.25 µM] (active) with IGROV1 ovarian, -88% [8.25 µM] (active) with OVCAR-3 ovarian, -4.85% [8.25 µM] (active) in the experiment on HS 578T breast and -8.33% [8.25 µM] (active) in the experiment with NCI/ADR-RES ovarian.

Take `O=C(O)CCCCCCCCCCCCCCC(=O)O`: the growth in the experiment with SR leukemia was 101%; with RPMI-8226 leukemia it was 93.8%; in the experiment on OVCAR-8 ovarian, 97.2%; in the experiment on OVCAR-5 ovarian, 109%; in the experiment with OVCAR-4 ovarian, 120%; in the experiment with SK-OV-3 ovarian it was 102%. Also, the growth in the experiment on IGROV1 ovarian is 100%; in the experiment with OVCAR-3 ovarian, 101%; in the experiment on NCI/ADR-RES ovarian it was 103%.

Turning to `CC(O)/C=C/C=C/C(O)CC/C=C/C(=O)NCC(C)(C)O` (configuration not stated), the growth in the experiment on SR leukemia was 66.4%; in the experiment on RPMI-8226 leukemia, 100%; in the experiment with OVCAR-8 ovarian it was 93.3%; with OVCAR-5 ovarian it was 113%; in the experiment with OVCAR-4 ovarian, 106%; in the experiment on SK-OV-3 ovarian, 111%. Also, the growth in the experiment with IGROV1 ovarian was 117%; in the experiment on OVCAR-3 ovarian, 115%; with HS 578T breast it was 99.8%; with NCI/ADR-RES ovarian, 109%.

Consider `O=C(O)CNC(=O)CN1C(=O)c2ccccc2C1=O`, for which the growth in the experiment with SR leukemia is 102%; with RPMI-8226 leukemia it was 101%; in the experiment with OVCAR-8 ovarian, 94.4%; with OVCAR-5 ovarian it was 101%; in the experiment with OVCAR-4 ovarian, 115%; with SK-OV-3 ovarian, 90.7%. Also, the growth with IGROV1 ovarian was 107%; in the experiment on OVCAR-3 ovarian it was 116%; in the experiment with NCI/ADR-RES ovarian, 104%.

Take `COc1ccc(C(=O)c2cc3c(N)c(C(=O)Nc4cccc5ccccc45)sc3nc2C)cc1`: the growth in the experiment with SR leukemia is -11.9% (active); with RPMI-8226 leukemia it was 5.61% (active); in the experiment on OVCAR-8 ovarian it was -5.04% (active); with OVCAR-5 ovarian it was 39.9%; in the experiment with OVCAR-4 ovarian it was 37.2%; in the experiment with SK-OV-3 ovarian, 32%. The growth was 23.8% in the experiment on IGROV1 ovarian, -7.2% (active) in the experiment with OVCAR-3 ovarian and 8.37% (active) in the experiment on NCI/ADR-RES ovarian.

Turning to `COc1cc(Nc2cc(O)c3c(=O)cc(-c4ccccc4)oc3c2)cc(OC)c1`, the growth in the experiment with SR leukemia is 17.3%; in the experiment with RPMI-8226 leukemia, 17.1%; in the experiment on OVCAR-8 ovarian it was 26.1%; in the experiment with OVCAR-5 ovarian, 45.5%; in the experiment with OVCAR-4 ovarian it was 59.3%; in the experiment with SK-OV-3 ovarian, 35.9%. In addition, the growth was 42.1% in the experiment on IGROV1 ovarian, 0.368% (active) with OVCAR-3 ovarian, 12.4% in the experiment with HS 578T breast and 22.2% in the experiment with NCI/ADR-RES ovarian.

Consider `CCCCCCCC(=O)Nc1nc2[nH]c(CN3CCN(Cc4cccc(I)c4)CC3)c(CN3CCN(Cc4cccc(I)c4)CC3)c2c(=O)[nH]1`, for which the growth with SR leukemia is -43.4% (active); with RPMI-8226 leukemia, -22.5% (active); with OVCAR-8 ovarian it was -49.6% (active); with OVCAR-5 ovarian it was -66.1% (active); in the experiment with OVCAR-4 ovarian, -89.8% (active); with SK-OV-3 ovarian it was -69.8% (active). Moreover, the results for the growth with IGROV1 ovarian, in the experiment on OVCAR-3 ovarian and in the experiment on NCI/ADR-RES ovarian were -74% (active), -95.8% (active) and -51.1% (active), respectively.

In the case of `Nc1c(C(=O)Nc2cccc3ccncc23)sc2nc3c(cc12)C(=O)CCC3`, the growth in the experiment with SR leukemia is 33.3%; in the experiment with RPMI-8226 leukemia, 64.6%; in the experiment with OVCAR-8 ovarian, 68.1%; in the experiment on OVCAR-5 ovarian it was 68.5%; with OVCAR-4 ovarian, 80.7%; with SK-OV-3 ovarian, 35.3%. Besides, the growth in the experiment on IGROV1 ovarian was 57.8%; in the experiment on OVCAR-3 ovarian, 3.84% (active); with HS 578T breast, 21.3%; with NCI/ADR-RES ovarian, 68.4%.

As to `COc1cc(NCC(O)CN(CC(C)C)CC(C)C)c2nc(C)ccc2c1` (configuration not stated), the growth in the experiment with SR leukemia was 102%; in the experiment with RPMI-8226 leukemia, 99.4%; in the experiment with OVCAR-8 ovarian, 87.2%; in the experiment with OVCAR-5 ovarian it was 122%; in the experiment on OVCAR-4 ovarian, 40.2%; with SK-OV-3 ovarian, 75.2%. The growth in the experiment with IGROV1 ovarian was 86.9%; in the experiment on OVCAR-3 ovarian, 53.2%; with NCI/ADR-RES ovarian, 92%.

Take `C=Cc1cc[n+](CCCCCCCCCCCC)cc1`: the growth in the experiment on SR leukemia is 97.2%; in the experiment with RPMI-8226 leukemia it was 104%; with OVCAR-8 ovarian, 112%; in the experiment with OVCAR-5 ovarian, 108%; in the experiment with OVCAR-4 ovarian it was 133%; with SK-OV-3 ovarian it was 144%. The figures for the growth in the experiment with IGROV1 ovarian, with OVCAR-3 ovarian and in the experiment with NCI/ADR-RES ovarian were 104%, 110% and 106%, respectively.

Consider `N/C(=N\N=C\c1cc2ccccc2s1)N/N=C/c1cc2ccccc2s1`, for which the growth in the experiment on SR leukemia was 96.8%; in the experiment on RPMI-8226 leukemia it was 99.8%; with OVCAR-8 ovarian, 107%; in the experiment on OVCAR-5 ovarian it was 104%; in the experiment on OVCAR-4 ovarian, 102%; in the experiment on SK-OV-3 ovarian, 94.3%. Besides, the growth was 93.7% in the experiment on IGROV1 ovarian, 107% in the experiment with OVCAR-3 ovarian, 102% in the experiment on HS 578T breast and 103% in the experiment with NCI/ADR-RES ovarian.

Consider `O=C(Nc1nc(-c2ccc(Br)cc2)cs1)c1cc(-c2ccc(Br)cc2)nc2ccc(Cl)cc12`, for which the growth is 70.4% in the experiment on SR leukemia; 85% with RPMI-8226 leukemia; 88.1% in the experiment with OVCAR-8 ovarian; 104% in the experiment on OVCAR-5 ovarian; 82.5% in the experiment on OVCAR-4 ovarian; 78.2% with SK-OV-3 ovarian. Besides, the growth in the experiment with IGROV1 ovarian is 60.5%; in the experiment with OVCAR-3 ovarian, 86.9%; in the experiment with HS 578T breast it was 95.2%; in the experiment with NCI/ADR-RES ovarian it was 89.7%.

As to `CC(C)Cc1ccc(C(C)C(=O)NCc2ccc(Cn3c(=O)sn(-c4ccc(Cl)cc4)c3=O)cc2)cc1` (configuration not stated), the growth in the experiment on SR leukemia was 72.2%; in the experiment with RPMI-8226 leukemia, 83.9%; in the experiment with OVCAR-8 ovarian it was 79.5%; in the experiment on OVCAR-5 ovarian, 89.3%; in the experiment on OVCAR-4 ovarian it was 47.4%; with SK-OV-3 ovarian it was 92%. Moreover, the growth in the experiment with IGROV1 ovarian is 92.2%; in the experiment with OVCAR-3 ovarian, 91.5%; in the experiment with NCI/ADR-RES ovarian, 90.3%.

Regarding `O=S(=O)(NCCNc1nccc(-c2c(-c3cccc(F)c3)nc3occn23)n1)c1cccc2ccccc12`, the growth is 41.6% in the experiment on SR leukemia; 21.7% in the experiment on RPMI-8226 leukemia; 58.4% with OVCAR-8 ovarian; 116% in the experiment with OVCAR-5 ovarian; 47.8% in the experiment with OVCAR-4 ovarian; 69% in the experiment with SK-OV-3 ovarian. For the same compound, the values for the growth in the experiment with IGROV1 ovarian, with OVCAR-3 ovarian and in the experiment on NCI/ADR-RES ovarian were 35.4%, 71.7% and 48.8%, respectively.
